What was measured:
Conditions in all cases: concentration: 1 μM, replicates: in singlicate; n = 1
[1] = system: CAMKK2
[2] = system: CASK
[3] = system: T1, CDC2L1
T1 construct: gene CDK11B

[4] = system: CDC2L2
[5] = system: T2, CDC2L5
T2 construct: gene CDK13

[6] = system: T3, CDK11
T3 construct: gene CDK19

[7] = system: CDK2
[8] = system: CDK3
[9] = system: CDK4-cyclinD1
[10] = system: CDK4-cyclinD3
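Note: KINOMEscan kinase panel screen.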

SMILES | %Inh [1] | %Inh [2] | %Inh [3] | %Inh [4] | %Inh [5] | %Inh [6] | %Inh [7] | %Inh [8] | %Inh [9] | %Inh [10]
C[C@@H]1CCCCN1c1cc(-c2ccc3c(N)n[nH]c3c2)nc(N)n1 [GSK2258759] | 26% | 11% | 0% | 18% | 0% | 4% | 0% | 15% | 0% | 7%
O=C1NC(=O)C(N2CCc3ccccc32)=C1c1ccccc1Cl [SB-373598] | 4% | 0% | 0% | 3% | 0% | 12% | 16% | 0% | 14% | 15%
Cl.O=C(Nc1cccc(-c2nn3ncccc3c2-c2ccnc(Nc3cccnc3)n2)c1)c1c(F)cccc1F [GSK312879] | 0% | 22% | 3% | 7% | 0% | 0% | 0% | 19% | 0% | 4%
Cl.Oc1ccc(-c2nc(-c3ccccc3)[nH]c2-c2ccncc2)cc1 [SB-428218] | 15% | 0% | 0% | 5% | 0% | 8% | 0% | 55% | 49% | 2%
COc1ccc(Nc2nccc(NCCNC(=O)Nc3ccccc3F)n2)cc1 [GSK1379901] | 0% | 9% | 5% | 20% | 0% | 12% | 0% | 16% | 0% | 9%
COc1ccc(Nc2nccc(-c3cccc(NC(=O)c4cc5cc(F)ccc5[nH]4)c3)n2)cc1 [GSK1229782] | 29% | 14% | 4% | 24% | 0% | 24% | 17% | 20% | 17% | 0%
Cc1cccc(-c2cc(Nc3ccncc3)c3ccccc3n2)n1 [GSK223675] | 20% | 0% | 0% | 19% | 0% | 7% | 0% | 0% | 0% | 9%
Cc1cccc(-c2nc(Nc3cccc(C(N)=O)c3)c3ccccc3n2)n1 [GW876019] | 0% | 30% | 0% | 2% | 10% | 8% | 0% | 59% | 18% | 0%
Cl.NC(=O)c1cccc(Nc2nccc(Nc3ccc(Oc4cccc(Cl)c4)c(Cl)c3)n2)c1 [GW659008] | 0% | 7% | 0% | 13% | 0% | 8% | 0% | 24% | 0% | 0%
O=C(Nc1n[nH]c2cc(-c3cccc(F)c3F)ccc12)C1CC1 [SB-733894] | 13% | 30% | 2% | 0% | 8% | 5% | 22% | 0% | 0% | 30%
COC(=O)c1c(-c2ccccc2)c2cc(C(=O)O)ccc2c(=O)n1Cc1ccccc1 | 0% | 18% | 0% | 3% | 40% | 0% | 0% | 0% | 0% | 0%
CS(=O)(=O)c1ccc(-c2nc3n(c2-c2ccncc2)CCC3)cc1 [SKF-105942] | 0% | 26% | 100% | 0% | 0% | 0% | 0% | 28% | 0% | 6%
O=C(O)COc1ncnc2cc(-c3ccc4[nH]ncc4c3)sc12 | 24% | 0% | 8% | 0% | 5% | 21% | 0% | 20% | 1% | 0%
COc1ccc(CNC(=O)NC2CCN(c3ccnc(Nc4cc(OC)c(OC)c(OC)c4)n3)C2)cc1 (stereo not drawn) [GSK1379748] | 12% | 10% | 0% | 14% | 0% | 2% | 0% | 0% | 6% | 0%
Cc1cccc(-c2nc(C)cc(Nc3ccncc3)n2)n1 [GSK257997] | 12% | 19% | 100% | 17% | 0% | 12% | 0% | 0% | 0% | 0%
COc1cc2ncnc(Nc3ccc4nc(-c5ccccc5)[nH]c4c3)c2cc1OC.Cl [GW282450] | 13% | 25% | 0% | 16% | 0% | 0% | 0% | 22% | 0% | 0%
COC(=O)c1c(-c2ccccc2)c2cc(OC)ccc2c(=O)n1Cc1ccccc1 | 17% | 0% | 7% | 3% | 0% | 12% | 2% | 10% | 0% | 0%
Cc1c(O)cccc1Nc1ccnc2ccc(C(F)(F)F)cc12.Cl [GW466413] | 3% | 0% | 0% | 0% | 0% | 17% | 0% | 0% | 0% | 0%
